Assay results published in the antibiotic and cytotoxicity screens of Wong et al. (2023).
About 3,300 (8.5%) of roughly 39,000 compounds were called active. For the sample, actives were picked, then their nearest neighbours and some compounds at random.

What follows are compounds tested on HepG2 (assay: cytotoxicity call (relative viability < 0.9)). Settings: 10 µM.
`C[C@@H]1CCCCO[C@H](CN(C)C(=O)Nc2ccc(C(F)(F)F)cc2)[C@H](C)CN([C@@H](C)CO)C(=O)c2cc(NC(=O)C3CCCCC3)ccc2O1` was tested, and the cytotoxicity call was “inactive”. For `C[C@H]1CCCCO[C@@H](CN(C)C(=O)CCC(F)(F)F)[C@@H](C)CN([C@@H](C)CO)C(=O)c2cc(NS(=O)(=O)c3ccc(F)cc3)ccc2O1`, the cytotoxicity call was “inactive”. With `C[C@@H]1CN([C@@H](C)CO)C(=O)c2cccc(NC(=O)c3cnccn3)c2O[C@H]1CN(C)Cc1ccc(C(=O)O)cc1` the cytotoxicity call was “inactive”. `CN1CCN(C(=O)C[C@@H]2CC[C@H]3[C@@H](COC[C@H](O)CN3Cc3ccc(Oc4ccccc4)cc3)O2)CC1` was tested, and the cytotoxicity call was “inactive”. With `O=C(O)C=CC=Cc1ccccc1` the cytotoxicity call was “inactive”. For `C[C@H]1CN([C@@H](C)CO)C(=O)c2cccc(NC(=O)CCCCCC(=O)Nc3ccccc3N)c2O[C@H]1CN(C)Cc1ccc(-c2ccccc2)cc1`, the cytotoxicity call was “inactive”. For `COc1ccc2c3c([nH]c2c1)[C@H](CO)N(C[C@]13CCN(CC1)Cc1cc(ccc1F)F)C(=O)Nc1ccc(cc1)F`, the cytotoxicity call was “inactive”. `CCOC(=O)n1ncc(C#N)c1N` was tested, and the cytotoxicity call was “inactive”. `CCCN(C)C[C@@H]1OCCCC[C@@H](C)Oc2ccc(NC(=O)C3CCCCC3)cc2C(=O)N([C@@H](C)CO)C[C@@H]1C` was tested, and the cytotoxicity call was “inactive”. In the case of `C[C@H]1CCCCO[C@@H](CN(C)Cc2ccccc2)[C@@H](C)CN([C@@H](C)CO)C(=O)c2cc(NS(=O)(=O)c3cccs3)ccc2O1`, the cytotoxicity call is reported as “active”. With `C[C@@H]1CCCCO[C@H](CN(C)CC2CCCCC2)[C@H](C)CN([C@@H](C)CO)C(=O)c2cc(NS(=O)(=O)c3cccs3)ccc2O1` the cytotoxicity call was “active”. For `Cc1ccc(S(=O)(=O)Nc2ccc3c(c2)C(=O)N([C@H](C)CO)C[C@@H](C)[C@H](CN(C)CC2CCCCC2)OCCCC[C@@H](C)O3)cc1`, the cytotoxicity call was “inactive”. In the case of `COc1ccccc1C#Cc1ccc2c(c1)O[C@H](CN(C)Cc1ccncc1)[C@@H](C)CN([C@H](C)CO)S2(=O)=O`, the cytotoxicity call is reported as “inactive”. In the case of `COc1ccc(CN(C)C[C@H]2OCCCC[C@H](C)Oc3ccc(NC(=O)Nc4ccccc4)cc3C(=O)N([C@H](C)CO)C[C@H]2C)cc1`, the cytotoxicity call is reported as “inactive”. With `O=C(C[C@@H]1CC[C@@H]2[C@H](COC[C@@H](O)CN2C(=O)c2ccccc2)O1)NCCCN1CCOCC1` the cytotoxicity call was “inactive”. For `COc1ccc(NC(=O)N(C)C[C@H]2OCCCC[C@@H](C)Oc3ccc(NC(=O)Nc4c(C)noc4C)cc3C(=O)N([C@H](C)CO)C[C@@H]2C)cc1`, the cytotoxicity call was “inactive”. `COc1cc2c(cc1-c1coc3c4c(c(OC)cc3c1=O)OC(C)(C)CC4)OCO2` was tested, and the cytotoxicity call was “inactive”. With `CCOC(=O)N(C)C[C@H]1OCc2cn(nn2)CCCC(=O)N([C@H](C)CO)C[C@@H]1C` the cytotoxicity call was “inactive”. `C[C@H]1CN([C@@H](C)CO)C(=O)Cc2cc(NC(=O)Nc3cc(Cl)cc(Cl)c3)ccc2O[C@H]1CN(C)S(=O)(=O)c1ccc(Cl)cc1` was tested, and the cytotoxicity call was “active”. In the case of `COc1ccc(S(=O)(=O)Nc2ccc3c(c2)C(=O)N([C@@H](C)CO)C[C@H](C)[C@@H](CN(C)Cc2ccc4c(c2)OCO4)OCCCC[C@H](C)O3)cc1`, the cytotoxicity call is reported as “inactive”. With `CN(C)c1nc2ncnc(N)c2[nH]1` the cytotoxicity call was “inactive”. For `CC(C)N1C[C@H](C)[C@@H](CN(C)Cc2ccc(Oc3ccccc3)cc2)Oc2c(NC(=O)c3ccccn3)cccc2C1=O`, the cytotoxicity call was “inactive”. For `CC1=C(CCC(=O)O)c2cc3[nH]c(cc4nc(cc5[nH]c(cc1n2)c(C)c5C(C)O)C(C)=C4C(C)O)c(C)c3CCC(=O)O` (configuration not stated), the cytotoxicity call was “active”. In the case of `O=C(C[C@H]1C=C[C@H](NC(=O)c2ccc(F)cc2)[C@H](CO)O1)NCc1ccncn1`, the cytotoxicity call is reported as “inactive”. For `CN(C)C/C=C/C(=O)Nc1ccc(C(=O)Nc2cccc(Nc3ncc(Cl)c(-c4c[nH]c5ccccc45)n3)c2)cc1`, the cytotoxicity call was “active”. `C[C@H](CO)N1C[C@H](C)[C@@H](CN(C)C(=O)C2CCOCC2)Oc2ncc(C#Cc3cccc(F)c3)cc2C1=O` was tested, and the cytotoxicity call was “inactive”. In the case of `COc1ccc(S(=O)(=O)N(C)C[C@@H]2Oc3ccc(NS(=O)(=O)c4cccs4)cc3C(=O)N([C@H](C)CO)C[C@H]2C)cc1`, the cytotoxicity call is reported as “inactive”. For `Cc1noc(C)c1NC(=O)Nc1ccc2c(c1)CC(=O)N([C@@H](C)CO)C[C@@H](C)[C@@H](CN(C)Cc1ccc(-c3ccccc3)cc1)O2`, the cytotoxicity call was “active”. With `C[C@@H]1CN([C@@H](C)CO)S(=O)(=O)c2ccc(C#Cc3ccc(F)cc3)cc2O[C@H]1CN(C)S(=O)(=O)c1cn(C)cn1` the cytotoxicity call was “inactive”. `C[C@H](CO)N1C[C@H](C)[C@@H](CN(C)Cc2ccc(O)cc2)OCc2ccccc2-c2c(n(C)c3ccccc23)C1=O` was tested, and the cytotoxicity call was “inactive”. In the case of `C[C@H]1CN([C@@H](C)CO)C(=O)c2cccc(NC(=O)c3cnccn3)c2O[C@@H]1CN(C)Cc1ccc(C(=O)O)cc1`, the cytotoxicity call is reported as “inactive”. For `COC(=O)CCCCCNc1n[nH]c(=O)[nH]c1=O`, the cytotoxicity call was “inactive”. For `Cc1noc(C)c1S(=O)(=O)Nc1ccc2c(c1)C(=O)N([C@H](C)CO)C[C@H](C)[C@@H](CN(C)C(=O)Nc1cccc3ccccc13)OCCCC[C@H](C)O2`, the cytotoxicity call was “active”. `Cc1ccc(S(=O)(=O)Nc2ccc3c(c2)C(=O)N([C@@H](C)CO)C[C@H](C)[C@H](CN(C)Cc2ccc(Oc4ccccc4)cc2)O3)cc1` was tested, and the cytotoxicity call was “inactive”. For `O=C(C[C@@H]1CC[C@H]2[C@@H](COC[C@H](O)CN2C(=O)Nc2ccc(F)cc2)O1)NCCCN1CCOCC1`, the cytotoxicity call was “inactive”. With `CC(C)(C)[S@](=O)N1Cc2cc(C(=O)NCCN3CCCCC3)nc(-c3cccc(-c4ccc(C#N)cc4)c3)c2[C@@H]1CCO` the cytotoxicity call was “inactive”. For `C[C@H]1CN([C@@H](C)CO)C(=O)c2cc(NC(=O)Nc3ccc(C(F)(F)F)cc3)ccc2O[C@H]1CN(C)Cc1ccc(Oc2ccccc2)cc1`, the cytotoxicity call was “active”. For `C[C@H]1CN([C@@H](C)CO)C(=O)c2cc(NC(=O)Cn3cnnn3)ccc2O[C@H]1CN(C)CC1CCCCC1`, the cytotoxicity call was “inactive”. In the case of `COc1ccccc1S(=O)(=O)N[C@H]1CC[C@@H](CCNC(=O)C2CCOCC2)O[C@H]1CO`, the cytotoxicity call is reported as “inactive”. In the case of `CCN1CCC[C@@H]1CN1CNC(=S)NC1`, the cytotoxicity call is reported as “active”. With `CN(C)CCCCNC(=O)[C@@H]1C[C@@H]2C(=O)N[C@@H](CCCCN(C)C)C(=O)N2[C@@H]1c1cccc(OCCO)c1` the cytotoxicity call was “inactive”. In the case of `COc1ccc(S(=O)(=O)Nc2ccc3c(c2)[C@@H]2C[C@@H](CC(=O)NCC4CC4)O[C@H](CO)[C@@H]2O3)cc1`, the cytotoxicity call is reported as “inactive”. For `CN1[C@@H]2Cn3c(ccc(-c4ccccc4)c3=O)[C@H]1[C@@H](C(=O)NCCCN1CCOCC1)[C@@H]2CO`, the cytotoxicity call was “inactive”. In the case of `COc1ccc(NC(=O)Nc2ccc3c(c2)C(=O)N([C@@H](C)CO)C[C@@H](C)[C@@H](CN(C)C(=O)C2CCCCC2)OCCCC[C@@H](C)O3)cc1`, the cytotoxicity call is reported as “inactive”. In the case of `CO[C@@H]1CN(C)C(=O)c2cc(NC(=O)Nc3ccccc3F)ccc2OC[C@H](C)N(Cc2ccccc2C(=O)O)C[C@H]1C`, the cytotoxicity call is reported as “inactive”. `C[C@H](CO)N1C[C@H](C)[C@H](CN(C)Cc2ccncc2)Oc2ccc(NS(=O)(=O)c3ccc(F)cc3)cc2CC1=O` was tested, and the cytotoxicity call was “inactive”. For `C[C@H]1CCCCO[C@H](CN(C)Cc2ccc(Cl)c(Cl)c2)[C@@H](C)CN([C@@H](C)CO)C(=O)c2cc(NC(=O)Nc3ccc(F)cc3)ccc2O1`, the cytotoxicity call was “active”.
